In PubChem BioAssay AID1159580 (chemical genetic matrix, 2015):
The whole screen tested about 5,500 compounds, of which about 2,000 (36%) were called active. About 18% were inconclusive and are not listed. Rule as the data show it: active = normalized growth mostly below about 0.91 (no sharp cut-off); inconclusive = no clear call, values can overlap the other calls; inactive = mostly above about 0.92. The list shows a part of the results.

Experiment: chemical genetic growth profiling, strain panel (AID 1159580);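 also: tested at 20 µM; growth read once vehicle control cultures reached saturation at 30 °C; 1 = growth at the plate median or of vehicle wells; lower values mean less growth of the strain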
Details: S. cerevisiae deletion strains, growth OD

Measured: normalized growth

C=C1C2CC[C@@]3(C)[C@H](c4ccoc4)OC(=O)C[C@]13O[C@H]1CC(=O)C(C)(C)[C@H](C(OC(C)=O)C(=O)OC)[C@@]21C (stereo not given in full)
inactive: locus YAL021C, strain ccr4, hits give low values 1 | locus YAL026C, strain drs2, hits give low values 1.03 | locus YAL030W, strain snc1, hits give low values 1 | locus YBL061C, strain skt5, hits give low values 1.02 | locus YBR009C, strain hhf1, hits give low values 1.02 | locus YBR021W, strain FUR4, hits give low values 0.999 | locus YBR023C, strain chs3, hits give low values 0.998 | locus YBR171W, strain sec66, hits give low values 1.02 | locus YBR229C, strain ROT2, hits give low values 0.994 | locus YBR231C, strain swc5, hits give low values 1.04 | locus YBR279W, strain paf1, hits give low values 1.01 | locus YCL011C, strain gbp2, hits give low values 0.993 | locus YCL016C, strain dcc1, hits give low values 0.983 | locus YCL029C, strain bik1, hits give low values 1 | locus YCL069W, strain vba3, hits give low values 1 | locus YCR088W, strain abp1, hits give low values 1.01 | locus YDL005C, strain med2, hits give low values 1.01 | locus YDL035C, strain GPR1, hits give low values 0.978 | locus YDL040C, strain nat1, hits give low values 1 | locus YDL074C, strain BRE1, hits give low values 1.01 | locus YDL101C, strain DUN1, hits give low values 1.01 | locus YDL185W, strain tfp1, hits give low values 1.01 | locus YDL192W, strain arf1, hits give low values 0.998 | locus YDR001C, strain nth1, hits give low values 1.02 | locus YDR069C, strain doa4, hits give low values 1.03 | locus YDR101C, strain arx1, hits give low values 0.978 | locus YDR137W, strain rgp1, hits give low values 0.872 | locus YDR150W, strain NUM1, hits give low values 0.985 | locus YDR159W, strain sac3, hits give low values 1.05 | locus YDR162C, strain NBP2, hits give low values 0.985 | locus YDR195W, strain ref2 1.02 | locus YDR297W, strain sur2, hits give low values 1.02 | locus YDR318W, strain mcm21, hits give low values 1.01 | locus YDR334W, strain swr1, hits give low values 1.01 | locus YDR335W, strain msn5, hits give low values 1.01 | locus YDR388W, hits give low values 1.01 | locus YDR392W, strain spt3, hits give low values 0.922 | locus YDR502C, strain sam2, hits give low values 1.02 | locus YEL003W, strain gim4, hits give low values 1.03 | locus YEL037C, strain rad23, hits give low values 1.01 | locus YEL061C, strain CIN8 (second series), hits give low values 1.01 | locus YEL061C, strain CIN8, hits give low values 0.99 | locus YER015W, strain faa2, hits give low values 1 | locus YER016W, strain bim1, hits give low values 1.01 | locus YER110C, hits give low values 1.01 | locus YER111C, strain swi4, hits give low values 1.02 | locus YER155C, strain BEM2 (second series), hits give low values 1.06 | locus YER155C, strain BEM2, hits give low values 1.02 | locus YER167W, strain BCK2, hits give low values 1 | locus YFR010W, strain ubp6, hits give low values 1.04 | locus YGL078C, strain dbp3, hits give low values 1.01 | locus YGL086W, strain mad1, hits give low values 0.987 | locus YGL167C, strain pmr1, hits give low values 1.01 | locus YGL173C, strain kem1, hits give low values 1.03 | locus YGL227W, strain vid30, hits give low values 1.01 | locus YGL240W, strain doc1, hits give low values 1.03 | locus YGL248W, strain PDE1, hits give low values 1.01 | locus YGL253W, strain hxk2, hits give low values 0.99 | locus YGR135W, strain pre9, hits give low values 1.05 | locus YGR252W, strain gcn5, hits give low values 1.02 | locus YHR013C, strain ard1, hits give low values 0.983 | locus YHR027C, strain rpn1, hits give low values 1.02 | locus YHR079C, strain IRE1 (second series), hits give low values 0.997 | locus YHR094C, strain hxt1, hits give low values 1.01 | locus YHR129C, strain ARP1, hits give low values 1.01 | locus YHR142W, strain chs7, hits give low values 0.977 | locus YHR200W, strain rpn10, hits give low values 1.01 | locus YIL066C, strain RNR3, hits give low values 0.976 | locus YIL073C, strain SPO22, hits give low values 1.01 | locus YIL125W, strain kgd1, hits give low values 0.994 | locus YIR030C, strain dcg1, hits give low values 0.997 | locus YJL092W, strain hpr5, hits give low values 1.02 | locus YJL095W, strain BCK1 (second series), hits give low values 1.02 | locus YJL095W, strain BCK1, hits give low values 1.04 | locus YJL115W, strain asf1, hits give low values 1.01 | locus YJL129C, strain trk1, hits give low values 1 | locus YJL134W, strain LCB3, hits give low values 0.998 | locus YJL154C, strain vps35, hits give low values 1.01 | locus YJL164C, strain tpk1, hits give low values 0.995 | locus YJL166W, strain qcr8, hits give low values 1.03 | locus YJL168C, strain set2, hits give low values 1 | locus YJL187C, strain SWE1 (second series), hits give low values 1.03 | locus YJL187C, strain SWE1, hits give low values 1 | locus YKL009W, strain mrt4, hits give low values 0.983 | locus YKL068W, hits give low values 1 | locus YKL085W, strain MDH1 (second series), hits give low values 0.981 | locus YKL085W, strain MDH1, hits give low values 0.981 | locus YKL160W, strain elf1, hits give low values 0.976 | locus YKR001C, strain vps1, hits give low values 0.995 | locus YKR026C, strain gcn3, hits give low values 1.01 | locus YKR091W, strain srl3, hits give low values 1 | locus YLL001W, strain dnm1, hits give low values 0.992 | locus YLL026W, hits give low values 1 | locus YLL041C, strain sdh2, hits give low values 1.01 | locus YLR027C, strain aat2, hits give low values 1.02 | locus YLR039C, strain RIC1, hits give low values 0.917 | locus YLR058C, strain SHM2, hits give low values 1.01 | locus YLR102C, strain apc9, hits give low values 1 | locus YLR221C, strain rsa3, hits give low values 1.04 | locus YLR258W, strain gsy2, hits give low values 1.02 | locus YLR262C, strain YPT6 (second series), hits give low values 0.892 | locus YLR268W, strain sec22, hits give low values 0.987 | locus YLR320W, strain mms22, hits give low values 1.03 | locus YLR342W, strain FKS1 (second series), hits give low values 0.978 | locus YLR342W, strain FKS1, hits give low values 1 | locus YLR357W, strain rsc2, hits give low values 1.02 | locus YLR370C, strain arc18, hits give low values 0.998 | locus YLR371W, strain rom2, hits give low values 1 | locus YLR384C, strain iki3, hits give low values 1.03 | locus YLR418C, strain cdc73, hits give low values 1.01 | locus YML016C, strain PPZ1, hits give low values 1 | locus YML032C, strain rad52, hits give low values 1.01 | locus YML120C, strain ndi1, hits give low values 1.01 | locus YML124C, strain tub3, hits give low values 1 | locus YMR058W, strain fet3, hits give low values 1.03 | locus YMR078C, strain ctf18, hits give low values 1.01 | locus YMR125W, strain sto1, hits give low values 0.996 | locus YMR129W, hits give low values 1.01 | locus YMR205C, strain PFK2, hits give low values 0.992 | locus YMR223W, strain ubp8, hits give low values 1.01 | locus YMR231W, strain pep5, hits give low values 1.01 | locus YMR307W, strain GAS1, hits give low values 0.996 | locus YNL067W, strain RPL9B, hits give low values 1.03 | locus YNL071W, strain lat1, hits give low values 0.993 | locus YNL209W, strain ssb2, hits give low values 0.993 | locus YNL233W, strain BNI4, hits give low values 1.01 | locus YNL248C, strain rpa49, hits give low values 1.04 | locus YNL250W, strain rad50, hits give low values 1.03 | locus YNL271C, strain bni1, hits give low values 1 | locus YNL298W, strain CLA4, hits give low values 1.01 | locus YNL307C, strain MCK1, hits give low values 1.01 | locus YNL322C, strain KRE1 (second series), hits give low values 1.02 | locus YNR049C, strain mso1, hits give low values 1.01 | locus YNR052C, strain pop2, hits give low values 1.02 | locus YOL006C, strain TOP1, hits give low values 0.972 | locus YOL012C, strain htz1 0.586 | locus YOL147C, strain pex11, hits give low values 1 | locus YOR001W, strain rrp6, hits give low values 1.04 | locus YOR061W, strain CKA2, hits give low values 0.997 | locus YOR069W, strain VPS5, hits give low values 1 | locus YOR070C, strain gyp1, hits give low values 1.03 | locus YOR080W, strain dia2, hits give low values 1.01 | locus YOR083W, strain WHI5, hits give low values 0.978 | locus YOR106W, strain vam3, hits give low values 0.958 | locus YOR136W, strain idh2, hits give low values 0.997 | locus YOR144C, strain elg1, hits give low values 1 | locus YOR184W, strain ser1, hits give low values 0.972 | locus YOR265W, strain rbl2, hits give low values 0.996 | locus YOR270C, strain vph1, hits give low values 0.904 | locus YOR290C, strain snf2, hits give low values 0.95 | locus YOR316C, strain cot1, hits give low values 1 | locus YPL051W, strain arl3, hits give low values 1.01 | locus YPL078C, strain atp4, hits give low values 0.958 | locus YPL106C, strain sse1, hits give low values 1.04 | locus YPL240C, strain hsp82, hits give low values 1.01 | locus YPR119W, strain clb2, hits give low values 1.01 | locus YPR141C, strain kar3, hits give low values 1 | locus YPR163C, strain tif3, hits give low values 1.01 | locus YPR167C, strain met16, hits give low values 0.999 | strain wtn01, hits give low values 0.993
